Hits are enriched below; roughly 9.7% of the tested compounds scored in any of these assays.
Autofluor 339 – intrinsic fluorescence of library compounds, ex339/em460 – biochemical, MLSMR library, data from DPM-DC assay, artefact control, profiling panel | compound autofluorescence, ex339/em460 nm, NADH buffer; stronger effect = higher value; 1 = no-compound wells, NADH background | fluorescence fold increase at 10 µM | 65,000 tested, 5.5% active | AID 709;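 active = at 10 µM, mean starting fluorescence two-fold or more over control wells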;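 note: signal is the first read of a kinetic run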
Abs 340nm – absorbance at 340 nm; compound absorbance at 340 nm, fold over control; fold change at 10 µM; 65,000 tested, under 10 active; AID 708;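 active = at 10 µM dose, initial 340 nm absorbance at least 2 fold that of control wells; inactive = change under 2 fold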;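 note: initial absorbance extrapolated from kinetic A340 decline of NADH oxidation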
BAP1 inh – blocks human BAP1 ubiquitin-AMC hydrolysis. 72,000 tested, 0.48% active. calls only at 20 µM. recombinant BAP1, Ub-AMC hydrolysis fluorescence kinetic; stronger effect = lower value. AID 436;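 active = activity remaining at or below 50% of control, provided the compound also passes the data quality filters; inactive = the rest, including low values that fail the filters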
M1 antag – blocks the rat M1 muscarinic receptor response to acetylcholine. 64,000 tested, 3.4% active. B-score at 10 µM. AID 628. CHO-M1 cells, Fluo-4 calcium, ACh EC80 antagonist mode; stronger effect = lower value. P08482;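 active = calcium fluorescence response, raw or row-and-column corrected B-score, differing from the plate sample mean either way at a set confidence level, mostly lower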
M1 agonist – activates the M1 muscarinic receptor; CHO-M1 cells, Fluo-4 calcium fluorescence, agonist mode; stronger effect = higher value; B-score at 10 µM; 64,000 tested, 3% active;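 active = fluorescence rise, raw or as B-score row- and column-corrected plate score, outside the 99.7% band of its plate's samples, either direction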
WNV protease inh – inhibitors of West Nile virus NS2B-NS3 protease; WNV NS2B-NS3 protease, fluorogenic substrate Ex360/Em465; stronger effect = lower value; z-score (concentration not given with the values); P06935; AID 577; 65,000 tested, 0.18% active; in the data active = z-score below about -3
M1 agonist conf – rat M1 muscarinic agonism, confirmation; shares compounds with M1 agonist; CHO-M1 cells, Fluo-4 calcium fluorescence, agonist mode; actives lie on both sides; fluorescence change (max-min) at 10 µM; 1,700 tested, 19% active;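 active = fluorescence change differs from the solvent-only DMSO control mean at a set confidence level in both duplicate runs; inconclusive = differs from solvent-only control mean in just one of two runs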;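 note: an EC20 dose of acetylcholine follows compound addition during the same imaging run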
M4 agonist ctr – counter-screen for M1 agonists: activity at rat M4 receptor; shares compounds with M1 agonist; CHO M4/Gqi5 cells, Fluo-4 calcium fluorescence, agonist mode; actives lie on both sides; fluorescence change (max-min) at 10 µM; 1,700 tested, 9% active; AID 1741;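 active = fluorescence change differing from the plate's solvent-only control wells at 99.7% confidence in both duplicates, whether higher or lower; inconclusive = differs from solvent controls in only one of two duplicates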
Target sequence (P08485 whole entry, looked up): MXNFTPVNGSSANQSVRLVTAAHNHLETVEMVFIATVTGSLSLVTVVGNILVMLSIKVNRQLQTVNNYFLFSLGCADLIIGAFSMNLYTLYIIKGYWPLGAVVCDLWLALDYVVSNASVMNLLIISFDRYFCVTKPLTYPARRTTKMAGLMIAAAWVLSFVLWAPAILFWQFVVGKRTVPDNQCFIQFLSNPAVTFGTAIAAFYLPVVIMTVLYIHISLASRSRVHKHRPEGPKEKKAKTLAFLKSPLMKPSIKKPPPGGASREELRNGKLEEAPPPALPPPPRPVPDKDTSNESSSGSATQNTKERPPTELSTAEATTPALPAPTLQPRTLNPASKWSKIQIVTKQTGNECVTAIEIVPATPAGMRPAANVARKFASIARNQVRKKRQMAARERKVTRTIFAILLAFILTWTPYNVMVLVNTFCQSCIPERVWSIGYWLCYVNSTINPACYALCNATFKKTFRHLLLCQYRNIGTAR
Numbers stand for hits.

How did COc1ccccc1NC(=O)CCCN1C(=O)c2cccc3cccc(c23)C1=O do in these assays?
BAP1 inh: inactive

How did O=C(NCc1ccc(Cl)cc1)c1cc(-c2ccco2)on1 do in these assays?
Autofluor 339: inactive; Abs 340nm: inactive; BAP1 inh: inactive; M1 antag: inactive; M1 agonist: inactive; WNV protease inh: inactive

Results for c1ccc(-c2nnc(SCc3cn4ccsc4n3)o2)cc1 ?
Autofluor 339: inactive; Abs 340nm: inactive; BAP1 inh: inactive; M1 antag: inactive; M1 agonist: 39; WNV protease inh: inactive; M1 agonist conf: inactive; M4 agonist ctr: inactive

How did CC(C)(C)c1ccc(C(=O)Nc2cccc(NC(=O)c3cccc4ccccc34)c2)cc1 do in these assays?
BAP1 inh: inactive

How did O=C(Nc1nc2n(n1)C(c1ccccc1)C=C(c1ccccc1)N2)c1ccco1 (stereo not given) do in these assays?
Autofluor 339: 2.6; Abs 340nm: inactive; M1 antag: inactive; M1 agonist: 19; WNV protease inh: inactive; M1 agonist conf: inactive; M4 agonist ctr: inactive

Results for CCN1CCN(C(=O)c2nn(-c3ccc(OC)cc3)c(=O)c3c2c2ccccc2n3C)CC1 ?
Autofluor 339: inactive; Abs 340nm: inactive; BAP1 inh: inactive; M1 antag: inactive; M1 agonist: inactive; WNV protease inh: inactive

What do the screens show for `O=C(Cc1cccs1)Nc1cccc(C(=O)Nc2ccco2)c1`?
Autofluor 339: inactive; Abs 340nm: inactive; BAP1 inh: inactive; M1 antag: inactive; M1 agonist: 5.5; WNV protease inh: inactive; M1 agonist conf: inactive; M4 agonist ctr: inconclusive

How did O=C(CCN1C(=O)c2ccccc2C1=O)Oc1ccc(C(=O)O)cc1 do in these assays?
BAP1 inh: inactive

Results for COc1cc(-c2cc(C(F)(F)F)n3ncc(C(=O)Nc4ccc(Cl)cc4)c3n2)cc(OC)c1OC ?
BAP1 inh: inactive

Results for COc1ccc(CCn2c(-c3ccco3)nc3ccccc3c2=O)cc1OC ?
Autofluor 339: inactive; Abs 340nm: inactive; BAP1 inh: inactive; M1 antag: -2.1; M1 agonist: 11; WNV protease inh: inactive; M1 agonist conf: inconclusive; M4 agonist ctr: -73

What do the screens show for `OCCOCCNc1ncnc2nc[nH]c12`?
Autofluor 339: inactive; Abs 340nm: inactive; BAP1 inh: inactive; M1 antag: inactive; M1 agonist: inactive; WNV protease inh: inactive

What do the screens show for `COc1ccc(-c2cc(C(F)(F)F)n3nc(C(=O)Nc4cc(C)on4)cc3n2)cc1OC`?
Autofluor 339: 3.8; Abs 340nm: inactive; BAP1 inh: inactive; M1 antag: inactive; M1 agonist: 24; WNV protease inh: inactive; M1 agonist conf: 179; M4 agonist ctr: inactive

Results for CCn1c(SCC(=O)N2CCOCC2)nc2oc3c(Cl)cc(Cl)cc3c(=O)c2c1=O ?
Autofluor 339: inactive; Abs 340nm: inactive; M1 antag: inactive; M1 agonist: 4.4; WNV protease inh: inactive; M1 agonist conf: inactive; M4 agonist ctr: inactive

What do the screens show for `C=CCn1c2ccccc2c2nnc(SCN3C(=O)c4ccccc4C3=O)nc21`?
Autofluor 339: inactive; Abs 340nm: inactive; M1 antag: inactive; M1 agonist: inactive; WNV protease inh: inactive

What do the screens show for `CCOc1ccc(C2C(N3C(=O)c4cccc([N+](=O)[O-])c4C3=O)C(=O)N2c2cc(Cl)ccc2C)cc1` (stereo not given)?
BAP1 inh: inactive

Results for Cn1c(=O)[nH]c(=O)c2c1nc(SCC(O)CO)n2CC(N)=O (stereo not given) ?
BAP1 inh: inactive

What do the screens show for `CCN(CC)c1ccc2c(c1)OC(N)=C(C#N)C2c1cccnc1` (stereo not given)?
Autofluor 339: inactive; Abs 340nm: inactive; BAP1 inh: inactive; M1 antag: -4.6; M1 agonist: 18; WNV protease inh: inactive; M1 agonist conf: 681; M4 agonist ctr: 652

How did O=c1c(O)c(-c2ccc(O)cc2O)oc2cc(O)cc(O)c12 do in these assays?
Autofluor 339: inactive; Abs 340nm: inactive; M1 antag: inactive; M1 agonist: 27; WNV protease inh: inactive; M1 agonist conf: 74; M4 agonist ctr: inactive

Results for CC(C)N(C(=O)CN(C#N)c1nc(N(C)C)nc(N(C)C)n1)c1ccccc1 ?
Autofluor 339: inactive; Abs 340nm: inactive; BAP1 inh: inactive; M1 antag: inactive; M1 agonist: -3.2; WNV protease inh: inactive; M1 agonist conf: inactive; M4 agonist ctr: inactive

How did COc1ccc(-n2nc3c(c2NC(=O)c2cc(OC)c(OC)c(OC)c2)CSC3)cc1 do in these assays?
BAP1 inh: inactive

What do the screens show for `CCOC(=O)c1c(N=c2oc3cc(O)ccc3cc2C(N)=O)sc2c1CCCC2`?
BAP1 inh: inactive

What do the screens show for `c1ccc(-n2nnnc2NCCc2c[nH]c3ccccc23)cc1`?
Autofluor 339: inactive; Abs 340nm: inactive; BAP1 inh: inactive; M1 antag: inactive; M1 agonist: 5.8; WNV protease inh: inactive; M1 agonist conf: inactive; M4 agonist ctr: inconclusive

What do the screens show for `c1ccc(-c2nnc(CSc3nnc(-c4cccs4)o3)o2)cc1`?
Autofluor 339: inactive; Abs 340nm: inactive; BAP1 inh: inactive; M1 antag: inactive; M1 agonist: inactive; WNV protease inh: inactive

Results for Cc1ccc(NC(=O)c2ccc(N(Cc3ccccc3)S(C)(=O)=O)cc2)c(C)c1 ?
BAP1 inh: inactive

Results for CCn1c(C(=O)N2CCC(C(=O)N3CCN(c4ccccn4)CC3)CC2)cc2sccc21 ?
Autofluor 339: inactive; Abs 340nm: inactive; BAP1 inh: inactive; M1 antag: inactive; M1 agonist: 2.5; WNV protease inh: inactive; M1 agonist conf: inactive; M4 agonist ctr: inconclusive

How did CCOC(=O)c1oc2c(CN3CCCCC3C)c(O)ccc2c(=O)c1-c1ccc(OC)c(OC)c1 (stereo not given) do in these assays?
Autofluor 339: inactive; Abs 340nm: inactive; BAP1 inh: inactive; M1 antag: inactive; M1 agonist: inactive; WNV protease inh: inactive

What do the screens show for `CCC1(C)Cc2c(sc3nc(SCC(=O)O)n(-c4ccccc4)c(=O)c23)CO1` (stereo not given)?
BAP1 inh: inactive

How did C=CCn1c2ccccc2c2nnc(SCCCn3c(=O)[nH]c4ccccc43)nc21 do in these assays?
Autofluor 339: inactive; Abs 340nm: inactive; M1 antag: -6.6; M1 agonist: 5.3; M1 agonist conf: inactive; M4 agonist ctr: inactive

How did COC(=O)c1ccc(OCC2c3cc(OC)c(OC)cc3CCN2C(=O)c2ccco2)cc1 (stereo not given) do in these assays?
Autofluor 339: inactive; Abs 340nm: inactive; BAP1 inh: inactive; M1 antag: -2.4; M1 agonist: 11; WNV protease inh: inactive; M1 agonist conf: inactive; M4 agonist ctr: inconclusive

How did N#Cc1cccc(NC(=O)Nc2cccs2)c1 do in these assays?
Autofluor 339: inactive; Abs 340nm: inactive; BAP1 inh: inactive; M1 antag: inactive; M1 agonist: 11; WNV protease inh: inactive; M1 agonist conf: inactive; M4 agonist ctr: inactive
